Results published in ChEMBL document CHEMBL1961873, “Compounds: GSK PKIS; Assays: Nanosyn kinase panel” (2012).

Legend:
[1] = biological target: T1, Ephrin type-B receptor 2 (Homo sapiens) (UniProt P29323); conditions: at 1 µM
T1 sequence (whole entry): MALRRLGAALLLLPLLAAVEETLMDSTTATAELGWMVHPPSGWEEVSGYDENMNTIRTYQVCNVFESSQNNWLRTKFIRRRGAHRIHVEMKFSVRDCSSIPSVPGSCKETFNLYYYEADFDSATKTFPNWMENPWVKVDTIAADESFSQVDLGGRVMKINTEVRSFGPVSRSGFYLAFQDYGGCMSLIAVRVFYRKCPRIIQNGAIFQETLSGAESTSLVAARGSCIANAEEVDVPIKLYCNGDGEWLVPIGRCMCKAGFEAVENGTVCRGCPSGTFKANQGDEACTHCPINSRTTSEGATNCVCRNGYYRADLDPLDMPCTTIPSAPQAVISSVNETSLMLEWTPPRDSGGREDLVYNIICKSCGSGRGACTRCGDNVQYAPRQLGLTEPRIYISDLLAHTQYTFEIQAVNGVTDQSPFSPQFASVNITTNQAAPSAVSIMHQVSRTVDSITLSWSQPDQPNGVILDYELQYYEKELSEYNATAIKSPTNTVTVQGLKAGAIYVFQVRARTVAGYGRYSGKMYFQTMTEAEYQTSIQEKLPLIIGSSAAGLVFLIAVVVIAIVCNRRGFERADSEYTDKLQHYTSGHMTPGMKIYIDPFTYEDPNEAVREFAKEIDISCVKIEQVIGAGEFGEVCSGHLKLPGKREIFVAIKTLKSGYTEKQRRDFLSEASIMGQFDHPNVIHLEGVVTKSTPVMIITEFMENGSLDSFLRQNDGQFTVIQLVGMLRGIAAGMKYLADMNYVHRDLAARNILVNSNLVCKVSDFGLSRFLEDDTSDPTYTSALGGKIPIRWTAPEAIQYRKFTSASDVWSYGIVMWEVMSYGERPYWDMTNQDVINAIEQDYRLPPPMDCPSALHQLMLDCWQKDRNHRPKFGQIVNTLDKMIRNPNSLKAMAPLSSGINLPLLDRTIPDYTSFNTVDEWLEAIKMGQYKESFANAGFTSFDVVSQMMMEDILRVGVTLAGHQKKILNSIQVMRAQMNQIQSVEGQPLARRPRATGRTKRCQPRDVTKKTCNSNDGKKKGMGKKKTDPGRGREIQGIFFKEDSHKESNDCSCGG

[2] = biological target: T2, Ephrin type-B receptor 3 (Homo sapiens) (UniProt P54753); conditions: at 0.1 µM
T2 sequence (whole entry): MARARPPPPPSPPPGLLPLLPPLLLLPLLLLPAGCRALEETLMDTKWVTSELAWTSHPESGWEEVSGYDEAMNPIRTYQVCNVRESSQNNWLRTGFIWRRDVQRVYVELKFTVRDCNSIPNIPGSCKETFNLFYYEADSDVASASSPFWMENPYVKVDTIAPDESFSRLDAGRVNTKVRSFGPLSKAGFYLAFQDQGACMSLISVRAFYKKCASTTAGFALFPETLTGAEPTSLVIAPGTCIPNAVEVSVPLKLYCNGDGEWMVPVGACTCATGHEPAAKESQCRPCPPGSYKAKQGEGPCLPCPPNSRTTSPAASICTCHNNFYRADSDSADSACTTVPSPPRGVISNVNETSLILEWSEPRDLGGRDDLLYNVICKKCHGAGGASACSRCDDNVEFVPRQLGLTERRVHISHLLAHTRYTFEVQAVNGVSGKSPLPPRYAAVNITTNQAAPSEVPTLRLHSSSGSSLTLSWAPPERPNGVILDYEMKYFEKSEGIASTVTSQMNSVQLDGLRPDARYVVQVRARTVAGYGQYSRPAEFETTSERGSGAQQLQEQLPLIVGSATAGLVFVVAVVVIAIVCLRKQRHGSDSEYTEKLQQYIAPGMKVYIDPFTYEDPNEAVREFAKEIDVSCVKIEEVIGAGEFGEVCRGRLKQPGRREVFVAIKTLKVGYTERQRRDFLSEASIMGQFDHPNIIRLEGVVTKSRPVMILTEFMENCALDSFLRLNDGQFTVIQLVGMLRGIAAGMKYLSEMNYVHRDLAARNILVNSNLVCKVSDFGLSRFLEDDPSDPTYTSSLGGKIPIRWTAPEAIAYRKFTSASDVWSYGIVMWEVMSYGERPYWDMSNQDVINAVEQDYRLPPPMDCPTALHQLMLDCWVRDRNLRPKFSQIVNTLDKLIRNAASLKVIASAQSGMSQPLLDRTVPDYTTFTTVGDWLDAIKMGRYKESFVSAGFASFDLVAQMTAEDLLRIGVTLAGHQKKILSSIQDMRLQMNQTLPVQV

[3] = biological target: T2, Ephrin type-B receptor 3 (Homo sapiens); conditions: at 1 µM
[4] = biological target: T3, Ephrin type-B receptor 4 (Homo sapiens) (UniProt P54760); conditions: at 0.1 µM
T3 sequence (whole entry): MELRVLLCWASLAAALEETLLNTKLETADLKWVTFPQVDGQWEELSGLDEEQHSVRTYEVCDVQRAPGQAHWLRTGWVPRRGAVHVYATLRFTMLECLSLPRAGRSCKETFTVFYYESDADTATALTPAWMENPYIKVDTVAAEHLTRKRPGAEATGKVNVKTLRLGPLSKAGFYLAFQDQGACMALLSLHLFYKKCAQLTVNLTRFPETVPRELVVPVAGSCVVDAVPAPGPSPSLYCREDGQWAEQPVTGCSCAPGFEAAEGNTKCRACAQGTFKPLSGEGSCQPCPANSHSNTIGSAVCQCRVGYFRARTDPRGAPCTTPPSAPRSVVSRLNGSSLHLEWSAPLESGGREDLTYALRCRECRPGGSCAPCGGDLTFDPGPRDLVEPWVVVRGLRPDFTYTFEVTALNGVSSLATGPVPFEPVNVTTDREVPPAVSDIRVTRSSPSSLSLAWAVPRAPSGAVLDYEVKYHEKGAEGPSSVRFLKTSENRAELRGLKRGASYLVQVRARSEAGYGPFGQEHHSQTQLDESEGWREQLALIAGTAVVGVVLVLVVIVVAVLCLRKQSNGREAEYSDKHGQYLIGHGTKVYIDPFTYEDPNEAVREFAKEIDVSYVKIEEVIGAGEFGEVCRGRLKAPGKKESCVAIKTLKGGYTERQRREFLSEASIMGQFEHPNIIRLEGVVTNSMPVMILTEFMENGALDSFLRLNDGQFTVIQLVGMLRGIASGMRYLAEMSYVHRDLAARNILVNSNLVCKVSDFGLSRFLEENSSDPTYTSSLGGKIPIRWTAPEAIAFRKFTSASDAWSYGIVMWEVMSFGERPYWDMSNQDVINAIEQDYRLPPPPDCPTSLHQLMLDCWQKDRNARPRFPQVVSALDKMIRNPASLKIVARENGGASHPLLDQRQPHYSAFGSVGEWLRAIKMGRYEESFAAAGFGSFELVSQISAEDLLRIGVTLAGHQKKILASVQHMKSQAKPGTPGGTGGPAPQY

[5] = biological target: T3, Ephrin type-B receptor 4 (Homo sapiens); conditions: at 1 µM
[6] = biological target: Receptor tyrosine-protein kinase erbB-2 (Homo sapiens) (UniProt P04626); conditions: at 0.1 µM
Sequence of Receptor tyrosine-protein kinase erbB-2 (Homo sapiens) (P04626 whole entry): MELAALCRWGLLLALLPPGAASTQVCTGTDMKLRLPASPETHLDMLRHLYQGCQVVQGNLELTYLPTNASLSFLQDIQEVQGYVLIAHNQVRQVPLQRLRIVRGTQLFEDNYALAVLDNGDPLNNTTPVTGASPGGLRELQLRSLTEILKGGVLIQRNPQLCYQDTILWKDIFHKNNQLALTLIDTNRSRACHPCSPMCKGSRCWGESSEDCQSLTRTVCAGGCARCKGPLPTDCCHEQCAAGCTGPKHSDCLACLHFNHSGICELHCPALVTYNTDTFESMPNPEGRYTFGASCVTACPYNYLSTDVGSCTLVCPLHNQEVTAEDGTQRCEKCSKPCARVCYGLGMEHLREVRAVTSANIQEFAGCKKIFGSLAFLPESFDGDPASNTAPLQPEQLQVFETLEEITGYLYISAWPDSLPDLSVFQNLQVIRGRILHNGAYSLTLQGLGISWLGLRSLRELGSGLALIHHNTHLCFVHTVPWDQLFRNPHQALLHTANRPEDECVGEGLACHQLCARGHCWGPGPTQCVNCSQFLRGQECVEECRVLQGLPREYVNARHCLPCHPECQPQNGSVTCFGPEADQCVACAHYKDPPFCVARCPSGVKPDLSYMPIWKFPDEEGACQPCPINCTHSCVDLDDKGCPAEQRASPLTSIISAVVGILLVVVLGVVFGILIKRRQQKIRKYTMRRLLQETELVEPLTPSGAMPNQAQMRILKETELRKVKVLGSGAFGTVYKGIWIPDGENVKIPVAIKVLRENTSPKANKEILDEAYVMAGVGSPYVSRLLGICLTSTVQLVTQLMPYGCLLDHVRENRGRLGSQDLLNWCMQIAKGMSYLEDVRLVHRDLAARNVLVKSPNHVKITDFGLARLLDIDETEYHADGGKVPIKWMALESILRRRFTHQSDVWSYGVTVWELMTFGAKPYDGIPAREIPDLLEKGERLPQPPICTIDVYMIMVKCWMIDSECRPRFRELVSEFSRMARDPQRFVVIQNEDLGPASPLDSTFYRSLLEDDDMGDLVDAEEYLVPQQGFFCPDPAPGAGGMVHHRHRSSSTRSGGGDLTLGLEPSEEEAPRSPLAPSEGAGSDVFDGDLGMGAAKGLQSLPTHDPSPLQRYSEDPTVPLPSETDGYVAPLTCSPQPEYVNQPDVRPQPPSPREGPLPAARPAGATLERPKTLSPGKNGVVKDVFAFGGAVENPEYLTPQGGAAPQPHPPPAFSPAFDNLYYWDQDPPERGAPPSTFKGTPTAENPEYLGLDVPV

[7] = biological target: Receptor tyrosine-protein kinase erbB-2 (Homo sapiens) (UniProt P04626); conditions: at 1 µM
[8] = biological target: Receptor tyrosine-protein kinase erbB-4 (Homo sapiens) (UniProt Q15303); conditions: at 0.1 µM
[9] = biological target: Receptor tyrosine-protein kinase erbB-4 (Homo sapiens) (UniProt Q15303); conditions: at 1 µM
[10] = biological target: Tyrosine-protein kinase Fer (Homo sapiens) (UniProt P16591); conditions: at 0.1 µM
Sequence of Tyrosine-protein kinase Fer (Homo sapiens) (P16591 whole entry, looked up): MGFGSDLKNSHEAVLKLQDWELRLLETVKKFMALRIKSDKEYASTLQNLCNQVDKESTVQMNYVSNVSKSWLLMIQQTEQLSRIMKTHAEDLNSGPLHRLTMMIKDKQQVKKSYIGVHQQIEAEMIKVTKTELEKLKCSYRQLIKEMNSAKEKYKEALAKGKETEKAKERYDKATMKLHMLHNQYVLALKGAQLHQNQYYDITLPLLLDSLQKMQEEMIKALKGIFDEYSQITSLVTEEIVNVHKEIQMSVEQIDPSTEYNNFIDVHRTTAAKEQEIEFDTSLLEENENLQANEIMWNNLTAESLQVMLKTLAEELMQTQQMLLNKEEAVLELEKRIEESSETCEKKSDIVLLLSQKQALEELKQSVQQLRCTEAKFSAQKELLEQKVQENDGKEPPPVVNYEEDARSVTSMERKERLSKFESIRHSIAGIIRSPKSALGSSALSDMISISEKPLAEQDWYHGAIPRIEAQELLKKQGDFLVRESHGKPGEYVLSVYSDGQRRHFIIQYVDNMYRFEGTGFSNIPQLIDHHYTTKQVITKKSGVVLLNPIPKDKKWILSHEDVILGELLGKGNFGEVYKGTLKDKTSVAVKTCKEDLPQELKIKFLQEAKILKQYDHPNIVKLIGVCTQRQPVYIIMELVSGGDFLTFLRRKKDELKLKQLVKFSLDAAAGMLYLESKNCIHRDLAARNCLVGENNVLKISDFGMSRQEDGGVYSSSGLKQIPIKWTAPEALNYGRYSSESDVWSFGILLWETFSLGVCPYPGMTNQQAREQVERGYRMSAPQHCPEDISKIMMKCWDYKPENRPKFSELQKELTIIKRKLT

[11] = biological target: Tyrosine-protein kinase Fer (Homo sapiens) (UniProt P16591); conditions: at 1 µM
[12] = biological target: Tyrosine-protein kinase Fes/Fps (Homo sapiens) (UniProt P07332); conditions: at 0.1 µM
Sequence of Tyrosine-protein kinase Fes/Fps (Homo sapiens) (P07332 whole entry): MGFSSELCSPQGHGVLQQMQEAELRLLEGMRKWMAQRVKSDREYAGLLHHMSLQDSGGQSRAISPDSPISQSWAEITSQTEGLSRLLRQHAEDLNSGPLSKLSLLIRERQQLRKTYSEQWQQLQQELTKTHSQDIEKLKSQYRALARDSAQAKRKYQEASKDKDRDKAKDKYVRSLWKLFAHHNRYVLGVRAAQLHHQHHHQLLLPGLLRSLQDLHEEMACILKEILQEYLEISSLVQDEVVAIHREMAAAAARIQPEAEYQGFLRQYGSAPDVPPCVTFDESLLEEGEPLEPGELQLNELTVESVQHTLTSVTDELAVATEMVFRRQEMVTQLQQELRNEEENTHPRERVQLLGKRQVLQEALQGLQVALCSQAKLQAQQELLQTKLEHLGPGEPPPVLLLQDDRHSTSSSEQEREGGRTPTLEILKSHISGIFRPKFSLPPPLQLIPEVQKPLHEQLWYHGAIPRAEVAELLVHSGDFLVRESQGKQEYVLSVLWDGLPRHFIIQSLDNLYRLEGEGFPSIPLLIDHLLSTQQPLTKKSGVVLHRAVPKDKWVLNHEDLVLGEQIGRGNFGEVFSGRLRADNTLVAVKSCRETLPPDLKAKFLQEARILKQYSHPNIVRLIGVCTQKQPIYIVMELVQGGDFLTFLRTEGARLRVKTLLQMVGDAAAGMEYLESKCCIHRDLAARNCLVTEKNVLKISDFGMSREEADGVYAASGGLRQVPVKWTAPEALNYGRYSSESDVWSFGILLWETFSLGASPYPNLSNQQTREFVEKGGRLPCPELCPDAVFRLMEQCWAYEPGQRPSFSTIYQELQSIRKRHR

[13] = biological target: Tyrosine-protein kinase Fes/Fps (Homo sapiens) (UniProt P07332); conditions: at 1 µM
[14] = biological target: Fibroblast growth factor receptor 1 (Homo sapiens) (UniProt P11362); conditions: at 0.1 µM
[15] = biological target: Fibroblast growth factor receptor 1 (Homo sapiens) (UniProt P11362); conditions: at 1 µM
[16] = biological target: Fibroblast growth factor receptor 2 (Homo sapiens) (UniProt P21802); conditions: at 0.1 µM
Sequence of Fibroblast growth factor receptor 2 (Homo sapiens) (P21802 22-821 limits assumed): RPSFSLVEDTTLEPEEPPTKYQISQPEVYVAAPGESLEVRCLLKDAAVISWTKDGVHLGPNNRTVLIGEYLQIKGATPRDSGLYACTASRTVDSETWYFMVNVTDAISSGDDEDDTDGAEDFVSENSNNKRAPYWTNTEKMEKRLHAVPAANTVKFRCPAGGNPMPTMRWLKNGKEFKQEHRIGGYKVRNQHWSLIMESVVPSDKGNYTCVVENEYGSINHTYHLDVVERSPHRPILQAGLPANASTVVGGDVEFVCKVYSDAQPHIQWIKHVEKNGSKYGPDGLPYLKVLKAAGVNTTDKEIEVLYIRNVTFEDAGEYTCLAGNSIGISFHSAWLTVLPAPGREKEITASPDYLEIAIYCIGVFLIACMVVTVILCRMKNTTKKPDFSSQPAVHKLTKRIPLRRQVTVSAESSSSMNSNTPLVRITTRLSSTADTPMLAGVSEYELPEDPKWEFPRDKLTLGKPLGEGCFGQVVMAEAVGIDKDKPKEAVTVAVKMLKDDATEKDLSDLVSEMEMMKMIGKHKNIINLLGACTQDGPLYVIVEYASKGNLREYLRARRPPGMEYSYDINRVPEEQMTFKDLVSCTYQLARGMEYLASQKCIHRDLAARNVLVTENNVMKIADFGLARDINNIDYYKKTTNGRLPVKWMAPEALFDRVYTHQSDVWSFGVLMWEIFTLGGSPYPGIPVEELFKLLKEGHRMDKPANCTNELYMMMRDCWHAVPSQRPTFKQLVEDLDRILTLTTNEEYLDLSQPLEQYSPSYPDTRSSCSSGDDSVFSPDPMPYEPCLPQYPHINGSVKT

[17] = biological target: Fibroblast growth factor receptor 2 (Homo sapiens) (UniProt P21802); conditions: at 1 µM
[18] = biological target: Fibroblast growth factor receptor 3 (Homo sapiens) (UniProt P22607); conditions: at 0.1 µM
[19] = biological target: Fibroblast growth factor receptor 3 (Homo sapiens) (UniProt P22607); conditions: at 1 µM
[20] = biological target: Fibroblast growth factor receptor 4 (Homo sapiens) (UniProt P22455); conditions: at 0.1 µM;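 note: values are mean percent inhibition of FGFR4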
Sequence of Fibroblast growth factor receptor 4 (Homo sapiens) (P22455 22-802 limits assumed): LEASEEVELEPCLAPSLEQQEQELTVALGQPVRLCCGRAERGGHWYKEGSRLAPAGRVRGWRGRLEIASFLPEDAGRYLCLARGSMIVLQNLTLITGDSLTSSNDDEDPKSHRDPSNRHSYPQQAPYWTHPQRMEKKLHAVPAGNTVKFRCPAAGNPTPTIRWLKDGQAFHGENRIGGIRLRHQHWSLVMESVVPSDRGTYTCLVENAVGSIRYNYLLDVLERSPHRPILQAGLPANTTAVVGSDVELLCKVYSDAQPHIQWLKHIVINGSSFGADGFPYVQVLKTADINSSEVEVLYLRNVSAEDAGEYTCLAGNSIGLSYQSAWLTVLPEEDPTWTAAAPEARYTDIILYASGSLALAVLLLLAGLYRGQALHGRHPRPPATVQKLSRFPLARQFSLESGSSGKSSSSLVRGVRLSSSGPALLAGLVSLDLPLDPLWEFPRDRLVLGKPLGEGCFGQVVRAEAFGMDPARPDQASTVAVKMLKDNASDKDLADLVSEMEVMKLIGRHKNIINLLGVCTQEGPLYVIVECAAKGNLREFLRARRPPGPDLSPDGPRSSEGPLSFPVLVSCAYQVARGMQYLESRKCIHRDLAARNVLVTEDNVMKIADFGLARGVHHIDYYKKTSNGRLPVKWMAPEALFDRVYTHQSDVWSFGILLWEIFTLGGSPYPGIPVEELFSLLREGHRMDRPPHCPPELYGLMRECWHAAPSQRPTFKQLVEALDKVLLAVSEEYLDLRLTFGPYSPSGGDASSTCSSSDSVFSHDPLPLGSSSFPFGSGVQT

Structure (SMILES)	inhibition [1]	inhibition [2]	inhibition [3]	inhibition [4]	inhibition [5]	inhibition [6]	inhibition [7]	inhibition [8]	inhibition [9]	inhibition [10]	inhibition [11]	inhibition [12]	inhibition [13]	inhibition [14]	inhibition [15]	inhibition [16]	inhibition [17]	inhibition [18]	inhibition [19]	inhibition [20]
CN1CCC(n2cnc(-c3ccc(F)cc3)c2-c2ccnc(N)n2)CC1	11.7%	4.01%	1.1%	1.15%	2.9%	1.81%	3.61%	8.28%	18.6%	1.42%	8.24%	2.63%	2.33%	-0.33%	-2.26%	1.68%	4.49%	3.51%	4.31%	1.4%
CC(C)(CO)CNC(=O)c1ccc2c(c1)/C(=N/Nc1ccc(S(N)(=O)=O)cc1)C(=O)N2	7.99%	-0.32%	0.79%	-2.31%	-0.62%	0.9%	3.86%	4.68%	7.73%	-7.05%	–	-0.1%	0.22%	-4.71%	1.07%	0.16%	6.9%	4.13%	5.3%	0.38%
CNC(=O)c1cccc(C#Cc2cncnc2Nc2ccc(OCc3cccc(F)c3)c(Cl)c2)c1	6.47%	0.65%	1.29%	-1.02%	0.31%	-1.06%	23.7%	17.6%	58.4%	1.71%	2.2%	0.17%	1.47%	-1.46%	0.26%	0.94%	8.07%	1.87%	–	0.5%
CCN(CC)S(=O)(=O)c1ccc(OC)c(Nc2ncc(-c3ccccc3)o2)c1	15.1%	3.77%	0.54%	0.17%	7.93%	0.91%	2.81%	7.08%	6.51%	0.84%	4.52%	0.12%	-0.42%	0.18%	23.7%	15%	54.6%	18.4%	59.5%	2.44%
N#Cc1c(NC(=O)c2ccc(F)cc2)sc2c1CCCC2	5.96%	2.46%	3.74%	-0.69%	0.04%	-0.32%	-0.51%	5.37%	7.46%	0.75%	0.95%	0.56%	1.22%	1.48%	2.08%	1.6%	3.48%	1.58%	2.77%	0.23%
CC(=O)NCc1cccc(C#Cc2cncnc2Nc2ccc(OCc3cccc(F)c3)c(Cl)c2)c1	-0.33%	2.82%	2.99%	0.57%	2.91%	-0.95%	-0.83%	11.6%	50.4%	2.72%	0.86%	0.32%	0.52%	-0.81%	-0.46%	-2.84%	-0.08%	0.88%	0.49%	0.41%
Fc1ccc(-c2nn3ncccc3c2-c2ccnc(Nc3ccc4c(c3)OCCO4)n2)cc1	73.6%	–	16.2%	20.1%	64.8%	11%	41.4%	84.3%	94.6%	1.71%	13.8%	3.45%	6.43%	4.68%	15.9%	5.02%	23.5%	4.66%	13.5%	-2%
